{
  "source": "PubChem BioAssay (NCATS)",
  "note": "“And” between values parts separate entries of the source, which are not always exact repeats. Identical values can stand only once. Inconclusive results are not listed. A number with no mark means an inactive call. The source made the active and inactive calls. Calls come from the whole dose curve; as a rule, active = well fitted activation curve with a large enough effect; inconclusive = small, poorly fitted or top-dose-only effect; inactive = no such curve, though single readings can be large or run the other way. Potency is the fitted concentration of half-maximal effect.",
  "data": [
    {"molecular_target": "Cellular tumor antigen p53 (Homo sapiens) (UniProt P04637)", "sequence (P04637 whole entry, looked up)": "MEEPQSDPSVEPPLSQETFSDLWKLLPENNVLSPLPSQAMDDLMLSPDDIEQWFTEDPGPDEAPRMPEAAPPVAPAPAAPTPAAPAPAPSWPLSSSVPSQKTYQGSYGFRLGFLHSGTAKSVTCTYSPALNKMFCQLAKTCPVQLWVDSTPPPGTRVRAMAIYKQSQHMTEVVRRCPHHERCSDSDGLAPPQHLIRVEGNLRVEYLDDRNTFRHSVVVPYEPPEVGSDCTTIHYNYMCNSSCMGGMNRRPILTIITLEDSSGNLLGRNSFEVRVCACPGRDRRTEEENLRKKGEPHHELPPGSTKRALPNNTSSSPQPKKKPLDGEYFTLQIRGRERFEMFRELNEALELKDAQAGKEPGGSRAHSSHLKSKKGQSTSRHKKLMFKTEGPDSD", "test": "Primary qHTS for small molecule compounds that upregulate eGFP-tagged delta133p53alpha (in N-terminal) cells. (AID 2060322); note: nearly all actives have a fitted effect of over 75% in size;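 for activation: series mostly up to about 56 µM; 0% = DMSO vehicle and 100% = reference activator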", "details": "NCI-H358 eGFP-delta133p53alpha fluorescence, 24 h; activation: hits give high values", "in_short": "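NCI-H358 cells pre-induced 24 h with 10 ng/ml doxycycline to express N-terminal eGFP-delta133p53alpha, then dosed 24 h at 37C without doxycycline; fixed, Hoechst-stained, GFP intensity by laser scanning cytometry, normalized to DMSO (0%) and 57.5 uM 5-azacytidine (100%).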", "values": [
      {"smiles": "C[C@H]1C[C@H]2[C@@H]3CCC4=CC(=O)C=C[C@]4(C)[C@@]3(Cl)[C@@H](O)C[C@]2(C)[C@@]1(O)C(=O)CO", "activation": "-4.18%"},
      {"smiles": "CC(=O)O[C@H]1CC[C@@]2(C)C(=CC[C@@H]3[C@@H]2CC[C@]2(C)C(C(C)=O)=CC[C@@H]32)C1", "activation": "4.18%"},
      {"smiles": "CC[C@H](C)[C@H](N)C(=O)O", "activation": "-22%"},
      {"smiles": "Oc1c(I)cc(I)c2cccnc12", "activation": "-5.86%"},
      {"smiles": "C[C@@H]1C[C@H]2[C@@H]3CCC4=CC(=O)C=C[C@]4(C)[C@@]3(Cl)[C@@H](O)C[C@]2(C)[C@@]1(OC(=O)c1ccco1)C(=O)CCl", "activation": "19.9%"},
      {"smiles": "Cc1ccc(S(=O)(=O)NC(=O)NC2CCCCCCC2)cc1", "activation": "-3.95%"},
      {"smiles": "CC(C)N(CC[C@H](c1ccccc1)c1cc(CO)ccc1O)C(C)C", "activation": "16.8%"},
      {"smiles": "COc1cc(/C=C/C(N)=O)cc(OC)c1OC", "activation": "-18.6%"},
      {"smiles": "CCCCC(CC)COC(=O)c1ccccc1O", "note": "(stereo not given)", "activation": "-22.6%"},
      {"smiles": "COC(=O)/C=C\\C(=O)OC", "activation": "-9.6%"},
      {"smiles": "CCOC(=O)C(=O)c1csc(NC=O)n1", "activation": "-16.4%"},
      {"smiles": "C[N+]1(C)CCCC(OC(=O)C(O)(c2ccccc2)c2ccccc2)C1", "note": "(stereo not given)", "activation": "-37.9%"},
      {"smiles": "Cc1c(N)cccc1C(F)(F)F", "activation": "-19.8%"},
      {"smiles": "Nc1cccc2c(N)cccc12", "Potency": "28.2 µM (active)"},
      {"smiles": "O=C(c1cccc(Br)c1)N1CCC(N2CCCC2)CC1", "activation": "-15.6%"},
      {"smiles": "Cc1ccc2c(Cl)cc(Cl)c(O)c2n1", "activation": "7.34%"},
      {"smiles": "NC(=O)N1c2ccccc2CC(=O)c2ccccc21", "activation": "19.2% and 34.6%"},
      {"smiles": "Cc1c(I)c(=O)n(-c2ccccc2)n1C", "activation": "-10.7%"},
      {"smiles": "CCCCCCCCCCCCCCNCCO", "activation": "-16.7%"},
      {"smiles": "Nc1ncnc2c1ncn2[C@@H]1O[C@@H](CO)[C@H](O)[C@H]1O", "activation": "-9.84%"},
      {"smiles": "Cc1c(C)n(Cc2ccccc2)c2ccc(C(=O)OCCN(C)C)cc12", "activation": "-0.837%"},
      {"smiles": "O=c1[nH]cnc2nc[nH]c12", "activation": "-9.6%"},
      {"smiles": "CC(=O)Oc1cccc(O)c1", "activation": "18.6%"},
      {"smiles": "COCCc1ccccn1", "activation": "15.1%"},
      {"smiles": "COC(=O)C1=C(C)NC(C)=C(C(=O)OCCc2ccc(N3CCN(C(c4ccccc4)c4ccccc4)CC3)cc2)C1c1cccc([N+](=O)[O-])c1", "note": "(stereo not given)", "activation": "-15.9%"},
      {"smiles": "CC1(c2ccccc2)OC(C(=O)O)=CC1=O", "note": "(stereo not given)", "activation": "26.8%"},
      {"smiles": "CN1CCN(C2=Nc3ccccc3Sc3ccc(Cl)cc32)CC1", "activation": "15.3%"},
      {"smiles": "COC(=O)N/N=C/c1c[n+]([O-])c2ccccc2[n+]1[O-]", "activation": "-30.1%"},
      {"smiles": "C/C(=C(\\CCO)SS/C(CCO)=C(\\C)N(C=O)Cc1cnc(C)nc1N)N(C=O)Cc1cnc(C)nc1N", "activation": "-9.6%"},
      {"smiles": "Nc1ccc(S(=O)(=O)NC(=O)c2ccccc2)cc1", "activation": "5.08%"},
      {"smiles": "OC1(c2ccc(Cl)cc2)CCNCC1", "activation": "-8.47%"},
      {"smiles": "CCc1cnn2c(NCc3ccc[n+]([O-])c3)cc(N3CCCC[C@@H]3CCO)nc12", "Potency": "0.0685 µM (active)"},
      {"smiles": "O=C(O)Cn1c(C(=O)Nc2nc(-c3ccccc3Cl)cs2)cc2ccccc21", "activation": "5.08%"},
      {"smiles": "Nc1ccc(C(=O)O)c(O)c1", "activation": "20.9%"},
      {"smiles": "CCc1cccc(CC)c1NC(=O)CN(CC(=O)O)CC(=O)O", "activation": "26.6%"},
      {"smiles": "CC(=O)O[C@]1(C(C)=O)CC[C@H]2[C@@H]3C=C(Cl)C4=CC(=O)CC[C@]4(C)[C@H]3CC[C@@]21C", "activation": "-6.69%"},
      {"smiles": "CC(C=CC=C(C)C=CC1=C(C)CCCC1(C)C)=CC=CC=C(C)C=CC=C(C)C=CC1=C(C)CCCC1(C)C", "activation": "13.6%"},
      {"smiles": "COc1cc2c3cc1Oc1cc(ccc1O)C[C@@H]1c4c(cc(OC)c(O)c4Oc4ccc(cc4)C[C@@H]3N(C)CC2)CC[N+]1(C)C", "activation": "19.8%"},
      {"smiles": "COc1cc(C(=O)N2CCOCC2)cc(OC)c1OC", "activation": "20.9%"},
      {"smiles": "C[C@]12C=CC(=O)C=C1CC[C@@H]1C2=CC[C@]2(C)[C@@H](C(=O)CN3CCN(c4cc(N5CCCC5)nc(N5CCCC5)n4)CC3)CC[C@@H]12", "activation": "-22.1%"}
    ]}
  ]
}
